Results from PubChem BioAssay (Tox21).
Results filed as inconclusive are left out. The source made the active and inactive calls. The call rests on the fitted dose curve; in most records, active means well fitted activation curve with a large enough effect in the repeat runs; inconclusive means weak or mixed curves; inactive means flat fitted curve, though single readings scatter.

test: A CellTox Green Cytotoxicity Assay to monitor cytotoxicity in HepG2 cells - 0 hour (AID 1224882); settings: CellTox Green fluorescence; series mostly up to 76.8 µM; cytotoxicity: at the top concentration; further: nearly all actives have a fitted effect of over 35% in size
Procedure, shortened: (§1)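 HepG2 cells, 600/well, preincubated 5 h with CellTox Green dye, then exposed to Tox21 compounds in DMSO at 37 C for up to 40 h. Dead-cell DNA fluorescence read at the indicated time point.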
On the % scale 0 is the no-effect control and ±100 the full control effect; potency means the concentration at half of the fitted maximal effect.

SMILES | cytotoxicity | Potency
CCCC(C)C(O)CC (centres undefined) | 1.84% (inactive) | –
CC(=O)Nc1ccc(OCCOCCOc2ccc(NC(C)=O)cc2)cc1 | 3.24% [at 35.3 µM] (inactive) | –
CC(C)OC(=O)C(C(=O)OC(C)C)=C1SC=CS1 | -29.3% [at 35.3 µM] (inactive) | –
COC(=O)N/N=C/c1c[n+]([O-])c2ccccc2[n+]1[O-] | – | 23.9 µM (active)
CN(C)CCCN(C)C | -10.6% [at 6.97 µM] (inactive) | –
CCCCCCCC(=O)N(C)C | 0.394% (inactive) | –
CC(=O)c1c(C)cc(C(C)(C)C)cc1C | 2.07% (inactive) | –
C=CC(C)(CCC=C(C)C)OC(=O)C(C)C (centres undefined) | -6.86% (inactive) | –
O=C(OOC(=O)c1ccccc1)c1ccccc1 | 10.5% [at 35.3 µM] (inactive) | –
COc1ccc(Cl)cc1C | -2.76% (inactive) | –
Clc1ccc2c(c1)Nc1ccccc1S2 | -2.38% [at 35.3 µM] (inactive) | –
N[C@H]1C(O)O[C@H](CO)[C@@H](O)[C@@H]1O (some centres undefined) | 1.07% [at 35.3 µM] (inactive) | –
O=C1Nc2ccccc2C1=O | -10.2% (inactive) | –
CN(C)c1ccncc1 | 5.51% (inactive) | –
CN(C)CCc1c[nH]c2ccc(C[C@H]3COC(=O)N3)cc12 | 2.28% [at 35.3 µM] (inactive) | –
Cc1nnc(C(=O)NC(C)(C)c2nc(C(=O)NCc3ccc(F)cc3)c(O)c(=O)n2C)o1 | -1.75% [at 35.3 µM] (inactive) | –

SMILES | cytotoxicity | Potency
COC(=O)c1c(C)cc(O)c(C)c1O | 7.32% (inactive) | –
CCCCS | -1.83% (inactive) | –
C[C@@H](CN1CC(=O)NC(=O)C1)N1CC(=O)NC(=O)C1 | -0.233% [at 35.3 µM] (inactive) | –
CCCCOCCCC | 4.12% (inactive) | –
N=C(N)N | 8.25% [at 35.3 µM] (inactive) | –
CCCC(=O)C(CC)Sc1ccoc1C (centres undefined) | 1.63% (inactive) | –
C=CCON/C(CCC)=C1\C(=O)CC(C)(C)C(C(=O)OC)=C1O | 2.19% (inactive) | –
CC/C=C\CCOC(=O)c1ccccc1 | -6.56% (inactive) | –
CCCCC(CC)COC(=O)CC#N (centres undefined) | -2.27% (inactive) | –
CC/C=C\CCCCCCCCCCOC(C)=O | 2.4% (inactive) | –
Cc1ccc(OC(=O)CC(C)C)cc1 | 6.84% (inactive) | –
O=P(O)(O)C(O)(Cc1cccnc1)P(=O)(O)O | -9.43% [at 35.3 µM] (inactive) | –
COc1cc(C(=O)NC2CCCNC2)cc(OC)c1OC (centres undefined) | -23.9% [at 35.3 µM] (inactive) | –
COc1cc2nc(N3CCN(C(=O)C4CCCO4)CC3)nc(N)c2cc1OC (centres undefined) | -6.49% [at 35.3 µM] (inactive) | –
CC(C)C[P+](C)(CC(C)C)CC(C)C | -1.99% (inactive) | –

test: A CellTox Green Cytotoxicity Assay to monitor cytotoxicity in HepG2 cells - 32 hour (AID 1224883); settings: CellTox Green fluorescence; series mostly up to 76.8 µM; cytotoxicity increase: at the top concentration; further: nearly all actives have a fitted effect of over 50% in size
Procedure, shortened: as §1

SMILES | cytotoxicity increase | Potency
CCCC(C)C(O)CC (centres undefined) | 3.53% (inactive) | –
CC(=O)Nc1ccc(OCCOCCOc2ccc(NC(C)=O)cc2)cc1 | -3.78% [at 35.3 µM] (inactive) | –
CC(C)OC(=O)C(C(=O)OC(C)C)=C1SC=CS1 | 0.919% [at 35.3 µM] (inactive) | –
COC(=O)N/N=C/c1c[n+]([O-])c2ccccc2[n+]1[O-] | – | 23.9 µM (active)
CN1CCN(C(=O)C2CCCCC2)CC1 | -16.6% [at 35.3 µM] (inactive) | –
C=CCCCCCCCCOC(C)=O | 6.48% (inactive) | –
CC(=O)c1ccc2ccc3ccccc3c2c1 | 6.48% (inactive) | –
C=CC(C)(CCC=C(C)C)OC(=O)C(C)C (centres undefined) | -15.5% (inactive) | –
CCOC(=O)COc1ccc2c(C)c(CCN(CC)CC)c(=O)oc2c1Cl | -11.2% [at 35.3 µM] (inactive) | –
O=C(OOC(=O)c1ccccc1)c1ccccc1 | 12.9% [at 35.3 µM] (inactive) | –
COc1ccc(Cl)cc1C | -2.08% (inactive) | –
Clc1ccc2c(c1)Nc1ccccc1S2 | -16.5% [at 35.3 µM] (inactive) | –
CCN(CC)CC(=O)Oc1ccc(NC(C)=O)cc1 | -9.47% [at 35.3 µM] (inactive) | –
N[C@H]1C(O)O[C@H](CO)[C@@H](O)[C@@H]1O (some centres undefined) | 1.11% [at 35.3 µM] (inactive) | –
O=C1Nc2ccccc2C1=O | -7.87% (inactive) | –
CN(C)CCc1c[nH]c2ccc(C[C@H]3COC(=O)N3)cc12 | -0.848% [at 35.3 µM] (inactive) | –
Cc1nnc(C(=O)NC(C)(C)c2nc(C(=O)NCc3ccc(F)cc3)c(O)c(=O)n2C)o1 | 11% [at 35.3 µM] (inactive) | –
COC(=O)c1c(C)cc(O)c(C)c1O | 18.3% (inactive) | –
CCCCS | -0.589% (inactive) | –
C[C@@H](CN1CC(=O)NC(=O)C1)N1CC(=O)NC(=O)C1 | 11.2% [at 35.3 µM] (inactive) | –
CCCCOCCCC | 12.2% (inactive) | –
N=C(N)N | 5.91% [at 35.3 µM] (inactive) | –
CCCCC(CC)COC(=O)CC#N (centres undefined) | 8.29% (inactive) | –
CC/C=C\CCCCCCCCCCOC(C)=O | -2.71% (inactive) | –
Cc1ccc(OC(=O)CC(C)C)cc1 | 14.8% (inactive) | –
O=P(O)(O)C(O)(Cc1cccnc1)P(=O)(O)O | -13.6% [at 35.3 µM] (inactive) | –
COc1cc(C(=O)NC2CCCNC2)cc(OC)c1OC (centres undefined) | -42.5% [at 35.3 µM] (inactive) | –
COc1cc2nc(N3CCN(C(=O)C4CCCO4)CC3)nc(N)c2cc1OC (centres undefined) | -15.1% [at 35.3 µM] (inactive) | –
